# Inconclusive results are not listed. Where a call stands in place of a potency, no number is given. The source made the active and inactive calls. Unless noted, calls come from the whole dose curve.
# Target: Nucleoprotein (Lymphocytic choriomeningitis virus (strain Armstrong)) (UniProt P09992)
# Experiment: qHTS for Inhibitors of the Functional Ribonucleoprotein Complex (vRNP) of Lymphocytic Choriomeningitis Arenaviruses (LCMV): LCMV Primary Screen - GLuc reporter signal (AID 1347086); note: nearly all actives have a fitted effect of over 70% in size
# Details: LCMV minigenome vRNP cell assay, Gaussia luciferase reporter; series mostly up to 57.5 µM
# Potency is the fitted concentration of half-maximal effect.
# Nucleoprotein (Lymphocytic choriomeningitis virus (strain Armstrong)), sequence (P09992 whole entry, looked up): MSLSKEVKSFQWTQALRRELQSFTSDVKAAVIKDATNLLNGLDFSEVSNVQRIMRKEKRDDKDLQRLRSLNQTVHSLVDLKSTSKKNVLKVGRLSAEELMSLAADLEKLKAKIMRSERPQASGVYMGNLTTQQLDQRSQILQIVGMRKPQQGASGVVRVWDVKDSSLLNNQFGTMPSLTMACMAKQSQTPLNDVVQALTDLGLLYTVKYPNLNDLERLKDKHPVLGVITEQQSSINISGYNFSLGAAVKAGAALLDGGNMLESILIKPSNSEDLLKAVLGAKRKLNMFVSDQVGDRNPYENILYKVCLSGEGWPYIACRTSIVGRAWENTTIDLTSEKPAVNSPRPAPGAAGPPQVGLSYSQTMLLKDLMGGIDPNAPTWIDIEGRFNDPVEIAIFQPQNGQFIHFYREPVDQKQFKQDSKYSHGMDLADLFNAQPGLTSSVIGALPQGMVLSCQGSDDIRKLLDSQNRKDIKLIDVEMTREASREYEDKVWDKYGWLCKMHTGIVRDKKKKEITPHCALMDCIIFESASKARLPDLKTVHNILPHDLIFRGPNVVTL
row,SMILES,Potency
1,COc1cc(NCc2ccc3nc(N)nc(N)c3c2C)cc(OC)c1OC,inactive
2,CCc1c2c(nc3ccc(OC(=O)N4CCC(N5CCCCC5)CC4)cc13)-c1cc3c(c(=O)n1C2)COC(=O)[C@]3(O)CC,27300 nM (active)
3,O=C1Cc2cc(CCN3CCN(c4nsc5ccccc45)CC3)c(Cl)cc2N1,inactive
4,CC(C)CC(N(C)C)C1(c2ccc(Cl)cc2)CCC1 (centres undefined),inactive
5,CCC1=C[C@@H]2CN(C1)Cc1c([nH]c3ccccc13)[C@@](C(=O)OC)(c1cc3c(cc1OC)N(C)[C@H]1[C@@](O)(C(=O)OC)[C@H](OC(C)=O)[C@]4(CC)C=CCN5CC[C@]31[C@@H]54)C2,inactive
6,CCC(=O)C(CC(C)N(C)C)(c1ccccc1)c1ccccc1 (centres undefined),inactive
7,CS(=O)(=O)CCNCc1ccc(-c2ccc3ncnc(Nc4ccc(OCc5cccc(F)c5)c(Cl)c4)c3c2)o1,769 nM (active)
8,Nc1nc2c(ncn2COC(CO)CO)c(=O)[nH]1,inactive
9,CC(C)n1c(C=C[C@H](O)C[C@H](O)CC(=O)O)c(-c2ccc(F)cc2)c2ccccc21,21700 nM (active)
10,Cc1ccc(-n2nc(C(C)(C)C)cc2NC(=O)Nc2ccc(OCCN3CCOCC3)c3ccccc23)cc1,inactive
11,COC(=O)C1=C(C)NC(C)=C(C(=O)OCC(C)C)C1c1ccccc1[N+](=O)[O-] (centres undefined),inactive
12,CC(=O)N(O)CCCCCNC(=O)CCC(=O)N(O)CCCCCNC(=O)CCC(=O)N(O)CCCCCN,inactive
13,NC1[C@H]2CN(c3nc4c(cc3F)c(=O)c(C(=O)O)cn4-c3ccc(F)cc3F)C[C@@H]12 (some centres undefined),inactive
14,Nc1nc(N)c2nc(-c3ccccc3)c(N)nc2n1,inactive
15,Nc1ccn([C@@H]2O[C@H](CO)[C@@H](O)C2(F)F)c(=O)n1,inactive
16,Cc1nc(Nc2ncc(C(=O)Nc3c(C)cccc3Cl)s2)cc(N2CCN(CCO)CC2)n1,inactive
17,O=C(c1ccccc1)c1ccc2n1CCC2C(=O)O (centres undefined),inactive
18,CC1(CN2CCC(n3c(=O)[nH]c4ccccc43)CC2)OCc2ccccc2-n2cccc21 (centres undefined),inactive
19,COc1cc(Nc2c(C#N)cnc3cc(OCCCN4CCN(C)CC4)c(OC)cc23)c(Cl)cc1Cl,inactive
20,Cc1sc2c(c1C)C(c1ccc(Cl)cc1)=N[C@@H](CC(=O)OC(C)(C)C)c1nnc(C)n1-2,385 nM (active)
21,C[C@@H]1[C@@H](CC(C[C@H]2O[C@@H]3O[C@]4(C)CC[C@@H]5[C@H](C)CC[C@@H]([C@H]2C)[C@@]35OO4)C[S+](=O)([O-])c2ccc(COC(=O)N(C)C)cc2)O[C@@H]2O[C@]3(C)CC[C@H]4[C@H](C)CC[C@@H]1[C@@]24OO3 (some centres undefined),inactive
22,CCN(CC)CCN1C(=O)CN=C(c2ccccc2F)c2cc(Cl)ccc21,inactive
23,O=C1c2c(O)ccc(O)c2C(=O)c2c(NCCNCCO)ccc(NCCNCCO)c21,4320 nM (active)
24,Cc1ccc(S(=O)(=O)NC(=O)NN2CC3CCCC3C2)cc1 (centres undefined),inactive
25,CO[C@@]12[C@H](COC(N)=O)C3=C(C(=O)C(C)=C(N)C3=O)N1C[C@@H]1N[C@@H]12,inactive
26,CC1=C(/C=C/C(C)=C/C=C/C(C)=C/C(=O)Nc2ccc(O)cc2)C(C)(C)CCC1,8910 nM (active)
27,CCCC(CCC)C(=O)O,inactive
28,CNS(=O)(=O)CCc1ccc2[nH]cc(C3CCN(C)CC3)c2c1,inactive

# Test system: not listed separately
# Experiment: qHTS of pediatric cancer cell lines to identify multiple opportunities for drug repurposing: Primary screen for TC32 cells (AID 1347089; active = well fitted curve in the direction sought with a large enough effect; an effect the other way counts as inactive or inconclusive; note: nearly all actives have a fitted effect of over 60% in size)
# Details: TC32 Ewing sarcoma viability, CellTiter-Glo luminescence, 48 h; series mostly up to 45.8 µM
# How it was run: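 Luminescent ATP read-out (CellTiter-Glo) of metabolically active TC32 cells after 48 h exposure. Concentration-response curves came from 11-point (MIPE, 0.78 nM–46 µM) or 8-point (NPC, 0.59 nM–46 µM) primary titrations; follow-up used 11 points.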
row,SMILES,Potency
1,C[C@H]1O[C@@H](O[C@H]2[C@@H](O)C[C@H](O[C@H]3[C@@H](O)C[C@H](O[C@H]4CC[C@@]5(C)[C@H](CC[C@@H]6[C@@H]5CC[C@]5(C)[C@@H](C7=CC(=O)OC7)CC[C@]65O)C4)O[C@@H]3C)O[C@@H]2C)C[C@H](O)[C@@H]1O,37.4 nM (active)
2,CCC(=O)C(CC(C)N(C)C)(c1ccccc1)c1ccccc1 (centres undefined),inactive
3,CN(C)CCN(C)CCc1ccc(Cl)c(Cl)c1,inactive

# Test system: not listed separately
# Experiment: qHTS of pediatric cancer cell lines to identify multiple opportunities for drug repurposing: Primary screen for DAOY cells (AID 1347090; active = well fitted curve in the direction sought with a large enough effect; an effect the other way counts as inactive or inconclusive; note: nearly all actives have a fitted effect of over 55% in size)
# Details: DAOY medulloblastoma viability, CellTiter-Glo luminescence, 48 h; series mostly up to 46 µM
# How it was run: (§1)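 Cell viability, CellTiter-Glo luminescence; 500-1,000 cells/well, 8- or 11-point titration, 48 h compound exposure at 37 degrees C, 5% CO2. Controls: DMSO neutral, bortezomib 2.3 µM final as positive.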
row,SMILES,Potency
1,C[C@H]1O[C@@H](O[C@H]2[C@@H](O)C[C@H](O[C@H]3[C@@H](O)C[C@H](O[C@H]4CC[C@@]5(C)[C@H](CC[C@@H]6[C@@H]5CC[C@]5(C)[C@@H](C7=CC(=O)OC7)CC[C@]65O)C4)O[C@@H]3C)O[C@@H]2C)C[C@H](O)[C@@H]1O,13.3 nM (active)
2,CC(C)CC(N(C)C)C1(c2ccc(Cl)cc2)CCC1 (centres undefined),inactive
3,CCC(=O)C(CC(C)N(C)C)(c1ccccc1)c1ccccc1 (centres undefined),34700 nM (active)
4,Cn1cc(C2=C(c3cn(C4CCN(Cc5ccccn5)CC4)c4ccccc34)C(=O)NC2=O)c2ccccc21,inactive
5,CCN(CC)CCN1C(=O)CN=C(c2ccccc2F)c2cc(Cl)ccc21,inactive
6,CN(C)CCN(C)CCc1ccc(Cl)c(Cl)c1,inactive

# Test system: not listed separately
# Experiment: qHTS of pediatric cancer cell lines to identify multiple opportunities for drug repurposing: Primary screen for SJ-GBM2 cells (AID 1347091; active = well fitted curve in the direction sought with a large enough effect; an effect the other way counts as inactive or inconclusive)
# Details: SJ-GBM2 viability, CellTiter-Glo luminescence, 48 h; series mostly up to 46 µM
# How it was run: as §1
row,SMILES,Potency
1,CC(C)CC(N(C)C)C1(c2ccc(Cl)cc2)CCC1 (centres undefined),inactive
2,CCC(=O)C(CC(C)N(C)C)(c1ccccc1)c1ccccc1 (centres undefined),inactive
3,Cc1sc2c(c1C)C(c1ccc(Cl)cc1)=N[C@@H](CC(=O)OC(C)(C)C)c1nnc(C)n1-2,2640 nM (active)
4,C[C@@H]1[C@@H](CC(C[C@H]2O[C@@H]3O[C@]4(C)CC[C@@H]5[C@H](C)CC[C@@H]([C@H]2C)[C@@]35OO4)C[S+](=O)([O-])c2ccc(COC(=O)N(C)C)cc2)O[C@@H]2O[C@]3(C)CC[C@H]4[C@H](C)CC[C@@H]1[C@@]24OO3 (some centres undefined),469 nM (active)
5,CCN(CC)CCN1C(=O)CN=C(c2ccccc2F)c2cc(Cl)ccc21,inactive
6,CNC(=O)N1N=C(c2ccc(N)cc2)c2cc3c(cc2CC1C)OCO3 (centres undefined),inactive
7,CN(C)CCN(C)CCc1ccc(Cl)c(Cl)c1,inactive
